Data reported in PubChem BioAssay (Tox21).
Records with an inconclusive call do not appear. Active and inactive are the calls of the source. Unless noted, calls follow the shape of the dose curve; as a rule, active = well fitted curve in the direction sought with a large enough effect in the repeat runs; inconclusive = weak or mixed curves; inactive = no such curve, though single readings can be large; an effect the other way counts as inactive or inconclusive.

Experiments:
[1] = qHTS assay for small molecule agonists of the p53 signaling pathway (AID 651631; calls by dose curve; also: nearly all actives have a fitted effect of over 15% in size)
Method in brief: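 HCT-116 cells carrying a stable p53 response element–beta-lactamase reporter were plated, rested 5 h at 37 °C, then exposed to compound in DMSO for 16 h at 37 °C; reporter activity was read as FRET substrate fluorescence after 2 h at room temperature.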

[2] = qHTS assay for small molecules that induce genotoxicity in human embryonic kidney cells expressing luciferase-tagged ATAD5 (AID 651632); also: nearly all actives have a fitted effect of over 15% in size
Method in brief: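 A rise in luciferase signal from ATAD5-tagged HEK293T cells marks genetic stress. Cells were exposed to compounds for 16 hr at 37C, 5% CO2, then luciferase was quantified after a 30 min room-temperature incubation with Amplite.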

[3] = qHTS assay for small molecule agonists of the p53 signaling pathway - cell viability (AID 651633; calls by dose curve; also: series mostly up to about 83 µM; nearly all actives have a fitted effect of over 30% in size)
Method in brief: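 Viability counter-read: CellTiter-Glo luminescence (30 min, room temperature) in the same p53RE-bla plates. These plates had been exposed to compounds for 16 h at 37 C.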

[4] = qHTS assay for small molecules that induce genotoxicity in human embryonic kidney cells expressing luciferase-tagged ATAD5 - cell viability (AID 651634; calls by dose curve; also: nearly all actives have a fitted effect of over 25% in size)
Method in brief: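 Cytotoxicity counter-readout: after 15.5 hr compound treatment at 37C, live-cell protease activity in ATAD5-luciferase HEK293T cells measured by CellTiter-Fluor fluorescence, 30 min development at 37C.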

[5] = qHTS assay for small molecule disruptors of the mitochondrial membrane potential - cell viability (AID 720634; calls by dose curve;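 also: human HepG2 liver cancer cells; series mostly up to about 83 µM; nearly all actives have a fitted effect of over 20% in size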)
Method in brief: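 Cytotoxicity was quantified from ATP content by CellTiter-Glo luminescence in the same wells as the MMP dye read-out. HepG2 (2,000 cells/well) were plated overnight and exposed to compounds for 1 hr at 37 C.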

[6] = qHTS assay for small molecule disruptors of the mitochondrial membrane potential (AID 720635)
Method in brief: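 Mitochondrial membrane potential tracked with Mito-MPS dye, red aggregates (ex 540/em 590 nm) against green monomers (ex 490/em 535 nm). Compound treatment 1 hr at 37C, dye 30 min in HepG2.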

[7] = qHTS assay to test for compound auto fluorescence at 590 nm (red) in HepG2 cells (AID 720674)
Method in brief: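 1 hr compound incubation on HepG2 cells, 37 C, 5% CO2; plate read ex 540 nm / em 590 nm; intensities reported as Rose Bengal sodium equivalents.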

[8] = qHTS assay to test for compound auto fluorescence at 535 nm (green) in HepG2 cells (AID 720675)
[9] = qHTS assay to test for compound auto fluorescence at 460 nm (blue) in HEK293 cells (AID 720678)
Method in brief: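 HEK293 cells (2,000 per well, medium with 10% dialyzed FBS) attached for 4-5 hr at 37C, then received compound and stood overnight at 37C, 5% CO2. Blue fluorescence was read at Ex/Em 405/460 nm and expressed relative to triamterene.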

[10] = qHTS assay to test for compound auto fluorescence at 590 nm (red) in HEK293 cells (AID 720679)
Method in brief: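 HEK293 cells (2,000/well, medium with 10% dialyzed FBS) attached for 4-5 hr at 37C, received 23 nL compound and were incubated overnight at 37C, 5% CO2. Red fluorescence was then read at 540/590nm Ex/Em, referenced to Rose Bengal sodium.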

[11] = qHTS assay to test for compound auto fluorescence at 460 nm (blue) in HEK293 cell free culture (AID 720681)
Method in brief: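 Blue fluorescence (Ex 405/Em 460 nm, triamterene-equivalent) was read immediately after pin transfer of compound or DMSO into medium (DMEM, 10% FBS) without cells.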

[12] = qHTS assay to test for compound auto fluorescence at 535 nm (green) in HEK293 cell free culture (AID 720682)
Method in brief: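 Read-out: 485/535 nm fluorescence intensity, calibrated against fluorescein. Medium only (DMEM + 10% FBS, no cells); test compound or DMSO vehicle added by pintool before plate reading.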

[13] = qHTS assay to test for compound auto fluorescence at 590 nm (red) in HEK293 cell free culture (AID 720683)
Method in brief: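 Red-channel autofluorescence of compounds in culture medium (DMEM, 10% FBS), no cells, measured at 540/590 nm. Rose Bengal sodium is the reference fluorophore for equivalence.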

[14] = qHTS assay to test for compound auto fluorescence at 590 nm (red) in HepG2 cell free culture (AID 720684)
Method in brief: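 Cell-free; medium MEM + 10% FBS; compound or DMSO added by pintool; read Ex 540/Em 590 nm; Rose Bengal sodium as red reference fluorophore.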

[15] = qHTS assay to test for compound auto fluorescence at 460 nm (blue) in HepG2 cell free culture (AID 720685)
Method in brief: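 Cell-free plates of MEM plus 10% FBS received 23 nL compound or DMSO vehicle; blue-channel (405/460 nm) intensity scored against triamterene as reference fluorophore.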

[16] = qHTS assay to test for compound auto fluorescence at 535 nm (green) in HepG2 cell free culture (AID 720686)
[17] = qHTS assay to test for compound auto fluorescence at 460 nm (blue) in HepG2 cells (AID 720687)
Method in brief: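 Blue-channel autofluorescence (Ex/Em 405/460 nm, triamterene-equivalent) was measured after 1 hr compound exposure at 37 C, 5% CO2. Cells were HepG2, plated overnight at 37 C in MEM plus 10% FBS.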

[18] = qHTS assay to test for compound auto fluorescence at 535 nm (green) in HEK293 cells (AID 720680)
[19] = molecular target: Glucocorticoid receptor (Homo sapiens) (UniProt P04150); experiment: qHTS assay to identify small molecule agonists of the glucocorticoid receptor (GR) signaling pathway (AID 720691; active = well fitted activation curve with a large enough effect in the signal ratio in the repeat runs, not every such curve was filed as active; the % refers to the signal ratio)
Method in brief: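 Agonist-mode qHTS in HeLa cells stably expressing a glucocorticoid-response-element beta-lactamase reporter. Fluorescence intensity read with FRET substrate (2 h, room temperature) after 18 h compound treatment at 37 C.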

[20] = molecular target: Glucocorticoid receptor (Homo sapiens) (UniProt P04150); experiment: qHTS assay to identify small molecule antagonists of the glucocorticoid receptor (GR) signaling pathway (AID 720692; active = well fitted inhibition curve with a large enough effect in the signal ratio in the repeat runs, not every such curve was filed as active; the % refers to the signal ratio)
Method in brief: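 Inhibition of dexamethasone-driven (5 nM final) beta-lactamase expression was measured in GRE-reporter HeLa cells over 18 h at 37C. Fluorescence was read after 2 h with the B/G FRET substrate at room temperature.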
% is scaled to controls: 0 for no effect and ±100 for the full control effect.

Chain of Glucocorticoid receptor (Homo sapiens) (P04150 whole entry, looked up): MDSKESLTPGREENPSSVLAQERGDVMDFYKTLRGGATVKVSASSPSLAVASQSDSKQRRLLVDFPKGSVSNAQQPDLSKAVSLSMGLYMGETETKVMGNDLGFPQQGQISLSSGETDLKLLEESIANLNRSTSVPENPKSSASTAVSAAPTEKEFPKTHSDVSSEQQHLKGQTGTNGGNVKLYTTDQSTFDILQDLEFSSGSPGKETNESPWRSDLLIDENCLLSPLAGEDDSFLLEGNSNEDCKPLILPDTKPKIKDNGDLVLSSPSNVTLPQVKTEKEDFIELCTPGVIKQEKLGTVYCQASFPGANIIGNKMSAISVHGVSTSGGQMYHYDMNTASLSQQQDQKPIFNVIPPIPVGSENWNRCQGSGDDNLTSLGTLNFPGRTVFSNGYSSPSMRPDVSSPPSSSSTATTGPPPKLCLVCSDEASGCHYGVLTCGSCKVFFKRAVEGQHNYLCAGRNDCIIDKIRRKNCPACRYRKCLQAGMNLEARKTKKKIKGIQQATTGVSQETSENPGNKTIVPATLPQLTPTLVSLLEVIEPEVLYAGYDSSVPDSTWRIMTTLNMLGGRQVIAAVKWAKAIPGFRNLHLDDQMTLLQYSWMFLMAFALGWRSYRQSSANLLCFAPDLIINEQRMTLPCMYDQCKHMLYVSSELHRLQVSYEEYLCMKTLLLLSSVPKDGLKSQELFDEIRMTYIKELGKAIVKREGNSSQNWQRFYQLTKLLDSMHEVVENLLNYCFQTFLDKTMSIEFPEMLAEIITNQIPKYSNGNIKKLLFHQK

CN(CC1(C)CCCO1)S(=O)(=O)c1ccc(Cl)c(S(N)(=O)=O)c1 (centres undefined)
inactive: Potency [1] | Potency [2] | Potency [3] | Potency [4] | Potency [5] | Potency [6] | outcome [7] | outcome [8] | outcome [9] | outcome [10] | outcome [11] | outcome [12] | outcome [13] | outcome [14] | outcome [15] | outcome [16] | outcome [17]

OCC(CBr)(CBr)CBr
inactive: Potency [1] | Potency [2] | Potency [3] | Potency [4] | Potency [5] | outcome [7] | outcome [8] | outcome [9] | outcome [10] | outcome [18] | outcome [11] | outcome [12] | outcome [13] | outcome [14] | outcome [15] | outcome [16] | outcome [17] | Potency [19] | Potency [20]

CN(C)C(=O)NC1(c2ccccc2)CCN(CCC[C@]2(c3ccc(Cl)c(Cl)c3)CCCN(C(=O)c3ccccc3)C2)CC1
inactive: Potency [1] | Potency [2] | Potency [3] | Potency [4] | Potency [5] | fluorescence, relative to Rose Bengal [7] -0.128% [at 18.6 µM] | fluorescence, % of fluorescein control [8] 0.0153% [at 18.6 µM] | fluorescence, % of triamterene [9] -0.0808% [at 18.6 µM] | fluorescence, % of fluorescent control [10] -0.621% [at 18.6 µM] | fluorescence, % of fluorescein [18] -0.116% [at 18.6 µM] | fluorescence, % of fluorescent control [11] 0.05% [at 18.6 µM] | activity change [12] 0.0134% [at 18.6 µM] | fluorescence, % of fluorescent control [13] -0.159% [at 18.6 µM] | fluorescence, % of Rose Bengal [14] -0.0596% [at 18.6 µM] | fluorescence, % of fluorescent control [15] -0.114% [at 18.6 µM] | fluorescence, % of fluorescein control [16] 0.0302% [at 18.6 µM] | fluorescence, % of fluorescent control [17] -0.0586% [at 18.6 µM] | Potency [19] | Potency [20]

OC[C@H]1O[C@@H](O[C@H]2[C@H](O)[C@@H](O)[C@H](O)O[C@@H]2CO)[C@H](O)[C@@H](O)[C@H]1O
inactive: Potency [1] | Potency [2] | Potency [3] | Potency [4] | Potency [5] | outcome [7] | outcome [8] | outcome [9] | outcome [10] | outcome [18] | outcome [11] | outcome [12] | outcome [13] | outcome [14] | outcome [15] | outcome [16] | outcome [17] | Potency [19] | Potency [20]

C=CCCCCCCCCO
inactive: Potency [1] | Potency [2] | Potency [3] | Potency [4] | Potency [5] | outcome [7] | outcome [8] | outcome [9] | outcome [10] | outcome [18] | outcome [11] | outcome [12] | outcome [13] | outcome [14] | outcome [15] | outcome [16] | outcome [17] | Potency [19] | Potency [20]

CCCOCCC
inactive: Potency [1] | Potency [2] | Potency [3] | Potency [4] | Potency [5] | Potency [6] | outcome [7] | outcome [8] | outcome [9] | outcome [10] | outcome [11] | outcome [12] | outcome [13] | outcome [14] | outcome [15] | outcome [16] | outcome [17] | Potency [19] | Potency [20]

Cc1ccsc1C(=CCCN1CCC[C@@H](C(=O)O)C1)c1sccc1C
inactive: Potency [1] | Potency [2] | Potency [3] | Potency [4] | Potency [5] | outcome [7] | outcome [8] | outcome [9] | outcome [10] | outcome [11] | outcome [12] | outcome [13] | outcome [14] | outcome [15] | outcome [16] | outcome [17]

Cc1cc(NS(=O)(=O)c2ccc(N)cc2)nc(C)n1
inactive: Potency [1] | Potency [2] | Potency [3] | Potency [4] | Potency [5] | outcome [7] | outcome [8] | outcome [9] | outcome [10] | outcome [18] | outcome [11] | outcome [12] | outcome [13] | outcome [14] | outcome [15] | outcome [16] | outcome [17]

O=C(O)C(=O)Cc1c[nH]c2ccccc12
inactive: Potency [1] | Potency [2] | Potency [3] | Potency [4] | Potency [5] | outcome [7] | outcome [8] | outcome [9] | outcome [10] | outcome [18] | outcome [11] | outcome [12] | outcome [13] | outcome [14] | outcome [15] | outcome [16] | outcome [17]

CC1(C)S[C@@H]2[C@H](NC(=O)C(C(=O)O)c3ccccc3)C(=O)N2[C@H]1C(=O)O (some centres undefined)
inactive: Potency [1] | Potency [2] | Potency [3] | Potency [4] | Potency [5] | outcome [7] | outcome [8] | outcome [9] | outcome [10] | outcome [18] | outcome [11] | outcome [12] | outcome [13] | outcome [14] | outcome [15] | outcome [16] | outcome [17] | Potency [19] | Potency [20]

CN1CCN(c2c(F)cc3c(=O)c(C(=O)O)cn4c3c2SCC4)CC1
inactive: Potency [1] | Potency [2] | Potency [3] | Potency [4] | Potency [5] | Potency [6] | outcome [7] | outcome [8] | outcome [9] | outcome [10] | outcome [11] | outcome [12] | outcome [13] | outcome [14] | outcome [15] | outcome [16] | outcome [17] | Potency [19] | Potency [20]

CCCCCCCCCC#N
inactive: Potency [1] | Potency [2] | Potency [3] | Potency [4] | Potency [5] | outcome [7] | outcome [8] | outcome [9] | outcome [10] | outcome [18] | outcome [11] | outcome [12] | outcome [13] | outcome [14] | outcome [15] | outcome [16] | outcome [17] | Potency [19] | Potency [20]
